The campaign covered roughly 310,000 compounds. About 14,000 (4.5%) showed an effect of 50% or more. The effect is printed as a negative number. The list comes from a sample in which strong results are over-represented; it also holds similar structures and randomly drawn compounds.
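Note: peak tail current of the secondary pulse compared with the same well before compound.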

In this test the target is human ether-à-go-go-related gene (hERG) potassium channel (human, UniProt Q12809). As to the kind of experiment: primary screen, population patch clamp on CHO cells stably expressing hERG; higher = less effect of the substance.
Sequence of human ether-à-go-go-related gene (hERG) potassium channel (Q12809 whole entry, looked up): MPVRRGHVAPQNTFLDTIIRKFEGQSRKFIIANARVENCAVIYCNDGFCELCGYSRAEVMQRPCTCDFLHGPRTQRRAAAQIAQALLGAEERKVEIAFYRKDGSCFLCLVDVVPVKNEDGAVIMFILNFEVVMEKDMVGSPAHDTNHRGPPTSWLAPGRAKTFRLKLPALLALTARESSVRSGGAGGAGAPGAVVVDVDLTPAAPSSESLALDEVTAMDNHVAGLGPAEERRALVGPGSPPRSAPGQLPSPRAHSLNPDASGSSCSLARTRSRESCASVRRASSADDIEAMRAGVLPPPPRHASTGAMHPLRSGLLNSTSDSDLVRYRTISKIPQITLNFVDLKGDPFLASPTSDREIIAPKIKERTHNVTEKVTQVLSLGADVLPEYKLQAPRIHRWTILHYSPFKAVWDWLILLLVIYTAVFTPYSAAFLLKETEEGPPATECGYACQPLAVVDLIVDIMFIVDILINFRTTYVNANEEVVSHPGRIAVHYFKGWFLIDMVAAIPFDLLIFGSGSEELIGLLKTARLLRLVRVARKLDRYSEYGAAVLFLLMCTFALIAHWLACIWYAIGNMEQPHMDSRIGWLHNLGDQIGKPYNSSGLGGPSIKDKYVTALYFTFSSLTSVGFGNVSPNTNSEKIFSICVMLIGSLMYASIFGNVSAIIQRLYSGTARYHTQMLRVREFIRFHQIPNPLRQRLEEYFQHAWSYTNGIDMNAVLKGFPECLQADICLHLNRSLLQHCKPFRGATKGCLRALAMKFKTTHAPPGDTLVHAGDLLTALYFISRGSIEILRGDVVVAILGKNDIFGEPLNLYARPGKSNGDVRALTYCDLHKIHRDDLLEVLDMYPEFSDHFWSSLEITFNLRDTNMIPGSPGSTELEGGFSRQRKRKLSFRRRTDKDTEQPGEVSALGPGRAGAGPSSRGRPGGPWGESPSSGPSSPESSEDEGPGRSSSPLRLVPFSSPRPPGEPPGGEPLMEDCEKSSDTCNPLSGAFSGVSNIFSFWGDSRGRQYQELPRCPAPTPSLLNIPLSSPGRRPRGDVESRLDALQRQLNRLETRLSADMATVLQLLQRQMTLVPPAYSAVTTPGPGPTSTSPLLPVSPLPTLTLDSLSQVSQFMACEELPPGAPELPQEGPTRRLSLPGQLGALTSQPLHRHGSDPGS
For `Cc1cccc(C)c1OC(=O)Cc1ccccc1[N+](=O)[O-]`, the “hERG current change (%, negative = inhibition) at 10uM” value is -4.62%. `COC(=O)Oc1ccc(/C=N/NS(=O)(=O)c2ccccc2)cc1OC`: the “hERG current change (%, negative = inhibition) at 10uM” value is 21.2%. The figure for `CC(C)CC(c1nnnn1Cc1ccccc1)N1CCN(C(=O)c2ccco2)CC1` (stereo not shown) is -63.4%. With `CC(C)n1nc(C(=O)NNC(=O)c2ccc(OC(F)F)cc2)c2ccccc2c1=O`, the “hERG current change (%, negative = inhibition) at 10uM” value is recorded as -76.3%.

Regarding `COc1ccc(N2CCN(c3ccc(C(N)=O)cc3[N+](=O)[O-])CC2)cc1`, the “hERG current change (%, negative = inhibition) at 10uM” value is listed as 2.51%. The figure for `CNCc1ccccc1Sc1cccc(O)c1.O=C(O)/C=C\C(=O)O` is 7.03%; for `CCCCCC(=O)NNC(=O)c1c(O)c2ccccc2n(CC)c1=O` it is -13.5%. For the compound `COc1ccccc1C1=NCc2nnc(CSC)n2-c2ccc(Cl)cc21`, the “hERG current change (%, negative = inhibition) at 10uM” value was -19.1%. The result for `CSc1ccc(N2CCN(CCCNC(=O)Nc3ccccc3F)CC2)cc1` reads -49.1%; that for `O=C(CSc1ncn[nH]1)N1CCN(c2nnc(-c3ccccc3)c3ccccc23)CC1`, -0.967%.

Turning to `O=C(c1cccc(-c2ccccc2F)c1)N1CC[C@@H](N2CCC(O)CC2)[C@H](O)C1`, the “hERG current change (%, negative = inhibition) at 10uM” value was determined as -17.7%.

As to `Cc1ccc(N2CC(C(=O)OCc3nc(N)nc(Nc4ccccc4C)n3)CC2=O)cc1` (stereo not shown), the “hERG current change (%, negative = inhibition) at 10uM” value was -32.8%.

Regarding `COc1ccc(-c2ccc(=O)n(Cc3ccccc3)n2)cc1`, the “hERG current change (%, negative = inhibition) at 10uM” value was -5.74%. The figure for `c1ccc(CNc2ncnc3sccc23)cc1` is 9.9%. The figure for `CCOc1ncccc1C(=O)OCC(=O)Nc1ccc2c(c1)OCO2` is 12.6%; for `O=C(NC12CC3CC(CC(C3)C1)C2)c1cccc(OC(F)F)c1` it is -55.2%. Turning to `COc1ccc(-c2cc(COc3ccccc3)on2)cc1`, the “hERG current change (%, negative = inhibition) at 10uM” value was 36.1%.

Take `COC(=O)c1c(SCC(=O)NC2CCCCC2)[nH]c2ccccc2c1=O`: the “hERG current change (%, negative = inhibition) at 10uM” value is reported as -0.717%. The result for `CCOc1cccc(N2CCN(CCNC(=O)Nc3ccc(C)cc3)CC2)c1C` reads -57%. The figure for `CCOc1cc(N2CCOCC2)c(OCC)cc1NC(=O)CN1CCCC1` is 6.63%. The figure for `COc1ccc(OC)c(-c2nc(C(=O)NCCCN3CCOCC3)cc3c2[nH]c2ccccc23)c1` is -65.7%.

For the compound `CCC(c1nnc(SCC(=O)NCCc2ccc(Cl)cc2Cl)o1)N(C)C` (stereo not shown), the “hERG current change (%, negative = inhibition) at 10uM” value is recorded as -19.9%. The result for `CN(C)C(=S)NC1(C)CCS(=O)(=O)C1` (stereo not shown) reads 6.89%; that for `CCC(C)NC(=O)C1CCN(CCCc2ccccc2)CC1.O=C(O)C(=O)O` (stereo not shown), -1.26%. The figure for `Cc1cnc([N+](=O)[O-])n1CCOC(=O)NC(=O)c1ccccc1Cl` is 8.87%; for `CC1(OC(=O)CCc2ccccc2)C(=O)C=C2C=C(c3ccc(C#N)cc3)N(C3CC3)C=C2C1=O` (stereo not shown) it is -51.7%.

Regarding `CCc1cccc(NC(=S)N(CCN(C)C)C(C)c2ccncc2)c1` (stereo not shown), the “hERG current change (%, negative = inhibition) at 10uM” value is reported as -44%.

As to `CCCN(c1ccccc1F)S(=O)(=O)c1cc(-c2cc(C)no2)ccc1OC`, the “hERG current change (%, negative = inhibition) at 10uM” value is on record as 6.91%.

Take `O=C(O)c1ccc(SCc2cnc(Cl)s2)cc1`: the “hERG current change (%, negative = inhibition) at 10uM” value was -70%. The result for `c1ccc2c(c1)nc(NCc1ccc3c(c1)OCO3)n2CCN1CCOCC1` reads -66.8%. The figure for `CCNCCNc1ccc(Cl)cc1[N+](=O)[O-].Cl` is -20.3%. The figure for `COc1ccc(OC)c(/C=N/NC(=O)Cc2nc3ccccc3[nH]2)c1` is 5.63%; for `CCCN(C(=O)c1cnccn1)c1c(N)n(Cc2ccccc2)c(=O)[nH]c1=O` it is 0.0848%.

For the compound `C=CCNC(=S)NC(=O)c1ccc(C)c(Br)c1`, the “hERG current change (%, negative = inhibition) at 10uM” value was 3.39%.

With `CCN1CC(CN(C)Cc2cn(-c3ccc(C)cc3)nc2-c2cccc(C)c2)CC1=O` (stereo not shown), the “hERG current change (%, negative = inhibition) at 10uM” value is on record as -60.5%. The figure for `COc1ccc(C(=O)N/C(=C/c2cccnc2)C(=O)N2CCN(C)CC2)cc1OC` is 11.4%; for `Cc1ccc(NC(=S)N(CCN(C)C)Cc2cc3cc(C)ccc3[nH]c2=O)cc1` it is -43.5%; for `S=c1[nH]nc(-c2ccccc2)n1/N=C/c1c[nH]c2ccccc12` it is 12.1%. The figure for `Nc1cc(C(=O)N/N=C/c2cccc([N+](=O)[O-])c2)n[nH]c1=O` is 7.18%; for `CN(/N=C/c1ccccc1O)C(=S)c1ccccc1` it is -3.8%; for `O=C(CSc1nc(-c2ccc(F)cc2)cs1)N1CCOCC1` it is -25.4%. The result for `CN1CCCC(C(=O)c2ccc(Cl)cc2)C1` (stereo not shown) reads -23%.

Turning to `COc1ccccc1N1CCN(CCCCN2C(=O)C3CCCCN3C2=O)CC1` (stereo not shown), the “hERG current change (%, negative = inhibition) at 10uM” value was -12.8%. The result for `COc1ccc(/C=N/OCC(=O)NC(c2ccccc2)c2ccccc2)c(OC)c1` reads -35.1%.

With `CC(=O)Nc1ccc(N2CCCC2)cc1`, the “hERG current change (%, negative = inhibition) at 10uM” value is reported as 6.33%.

Turning to `COc1ccc(-n2ncc3c2CC(C)(C)CC3NC(=O)C2=CC(=O)CC(C)(C)O2)cc1` (stereo not shown), the “hERG current change (%, negative = inhibition) at 10uM” value is reported as -68.3%.

The values above are taken from paper PMC4336329 (PLoS ONE, 2015).
